Reference: the supplement of paper PMC12494721
Structures can show the parent of a compound that is named as a salt.

Legend:
Details in all cases: incubation time: 27 h, anaerobic, 37 °C;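 for the amine columns active = adjusted P below 0.05 in both replicates with a change the same way and a mean fold change under 0.8 or over 1.25; inactive = the rest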
[1] = tested on: Clostridium sporogenes DSM 1664; experiment: growth (OD595) fold change vs plate DMSO controls (fold change (ratio)); higher = more growth
Outline: (§1)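 Growth is the fold change relative to the median of plate DMSO controls. Readings came from anaerobic mGAM cultures in 96-well plates grown for 27 h at 37 °C and read at 595 nm. They were blank-subtracted, corrected for compound background with 20 µM compound solutions in water, and converted to OD with a calibration factor of 5. Values are means of 2 biological replicates, and fold changes above 1.5 were set to NA.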

[2] = tested on: Escherichia coli IAI1; experiment: as above
Outline: as §1

[3] = tested on: Klebsiella aerogenes DSM 30053; experiment: as above
Outline: as §1

[4] = tested on: Ruminococcus gnavus DSM 108212; experiment: as above
Outline: as §1

[5] = tested on: Klebsiella aerogenes DSM 30053; experiment: fold change of Histamine concentration vs plate DMSO controls (fold change (ratio)); higher = more amine produced, active = hit call of the paper (significant change in both replicates, either direction)
Outline: (§2)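 Anaerobic mGAM cultures of four gut bacterial strains were grown at 37 °C for 27 h in 80 µL wells, starting at OD 0.1 before 1:1 dilution. Compounds were at 20 µM final (sweeteners 50 µM). Whole cultures were extracted with cold acetonitrile/methanol containing 0.1% formic acid and centrifuged. Amines were quantified by LC–triple-quadrupole MS (dynamic MRM) against external calibration curves and drift-corrected within batch. Each value is the fold change versus plate DMSO controls, averaged over 2 biological replicates.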

[6] = tested on: Clostridium sporogenes DSM 1664; experiment: fold change of Tryptamine concentration vs plate DMSO controls (fold change (ratio)); higher = more amine produced, active = hit call of the paper (significant change in both replicates, either direction)
Outline: as §2

[7] = tested on: Ruminococcus gnavus DSM 108212; experiment: as above
Outline: as §2

[8] = tested on: Escherichia coli IAI1; experiment: fold change of Putrescine concentration vs plate DMSO controls (fold change (ratio)); higher = more amine produced, active = hit call of the paper (significant change in both replicates, either direction)
Outline: as §2

[9] = tested on: Klebsiella aerogenes DSM 30053; experiment: as above
Outline: as §2

[10] = tested on: Escherichia coli IAI1; experiment: fold change of Cadaverine concentration vs plate DMSO controls (fold change (ratio)); higher = more amine produced, active = hit call of the paper (significant change in both replicates, either direction)
Outline: as §2

[11] = tested on: Klebsiella aerogenes DSM 30053; experiment: as above
Outline: as §2

[12] = tested on: Ruminococcus gnavus DSM 108212; experiment: fold change of 2-Phenylethylamine concentration vs plate DMSO controls (fold change (ratio)); higher = more amine produced, active = hit call of the paper (significant change in both replicates, either direction)
Outline: as §2

Row | Structure (SMILES) | growth [1] | growth [2] | growth [3] | growth [4] | fold change of Histamine concentration [5] | fold change of Tryptamine concentration [6] | fold change of Tryptamine concentration [7] | fold change of Putrescine concentration [8] | fold change of Putrescine concentration [9] | fold change of Cadaverine concentration [10] | fold change of Cadaverine concentration [11] | fold change of 2-Phenylethylamine concentration [12]
1 | CN(C)C(=O)Nc1ccc(Cl)c(Cl)c1 (20 µM) | 1.05 | 1.02 | 0.938 | 1.08 | 1.01 (inactive) | 0.947 (inactive) | 0.962 (inactive) | 0.97 (inactive) | 0.976 (inactive) | 0.991 (inactive) | 0.99 (inactive) | 0.954 (inactive)
2 | COc1cc2c(cc1OC)CC(=O)N(CCCN(C)C[C@H]1Cc3cc(OC)c(OC)cc31)CC2 [Ivabradine hydrochloride] (20 µM) | 1.05 | 0.995 | 0.986 | 0.903 | 1.02 (inactive) | 1.01 (inactive) | 1.1 (inactive) | 0.924 (inactive) | 0.937 (inactive) | 0.895 (inactive) | 1.01 (inactive) | 1.1 (inactive)
3 | Nc1nc(NC2CC2)c2ncn([C@H]3C=C[C@@H](CO)C3)c2n1 [Abacavir sulfate] (20 µM) | 1.25 | 1.05 | 1.02 | 1.02 | 1.04 (inactive) | 0.969 (inactive) | 0.953 (inactive) | 1.03 (inactive) | 1.04 (inactive) | 0.969 (inactive) | 0.992 (inactive) | 0.935 (inactive)
4 | Oc1c(Cl)cc(Cl)c(Cl)c1Cc1c(O)c(Cl)cc(Cl)c1Cl [Hexachlorophene] (20 µM) | 0 | 0.943 | 0.999 | 0 | 1.17 (inactive) | 0.0251 (active) | 0.0326 (active) | 0.982 (inactive) | 1.02 (inactive) | 1.1 (inactive) | 1.02 (inactive) | 0.0393 (active)
5 | Nc1nc(N)c2nc(-c3ccccc3)c(N)nc2n1 [Triamterene] (20 µM) | 1.09 | 0.967 | 0.969 | 1.25 | 1.05 (inactive) | 0.928 (inactive) | 0.966 (inactive) | 0.8 (inactive) | 1.01 (inactive) | 1.04 (inactive) | 0.988 (inactive) | 0.907 (inactive)
6 | Nc1nc2ccc(OC(F)(F)F)cc2s1 [Riluzole hydrochloride] (20 µM) | 0.972 | 0.95 | 1.06 | 0.998 | 1.08 (inactive) | 0.945 (inactive) | 0.96 (inactive) | 0.97 (inactive) | 0.988 (inactive) | 0.987 (inactive) | 0.983 (inactive) | 0.968 (inactive)
7 | CCCCc1oc2ccc(NS(C)(=O)=O)cc2c1C(=O)c1ccc(OCCCN(CCCC)CCCC)cc1 [Dronedarone hydrochloride] (20 µM) | 0.948 | 1.09 | 1.02 | 0.895 | 0.99 (inactive) | 0.925 (inactive) | 0.8 (inactive) | 1.16 (inactive) | 1 (inactive) | 0.996 (inactive) | 1.01 (inactive) | 0.957 (inactive)
8 | NC(=O)Cc1cccc(C(=O)c2ccccc2)c1N [Nepafenac] (20 µM) | 1.01 | 1.03 | 1.06 | 1.09 | 0.929 (inactive) | 1.04 (inactive) | 1.06 (inactive) | 0.989 (inactive) | 0.993 (inactive) | 0.962 (inactive) | 1.04 (inactive) | 1.11 (inactive)
9 | C=CCc1ccccc1OCC(O)CNC(C)C (stereo not given) [Alprenolol hydrochloride] (20 µM) | 0.992 | 0.97 | 0.955 | 0.856 | 1.05 (inactive) | 1.07 (inactive) | 1.08 (inactive) | 0.934 (inactive) | 0.985 (inactive) | 1.01 (inactive) | 0.998 (inactive) | 0.998 (inactive)
10 | CC(=O)Oc1ccc(C(=C2CCCCC2)c2ccc(OC(C)=O)cc2)cc1 [Cyclofenil] (20 µM) | 0.924 | 1.04 | 1.03 | 0.991 | 0.983 (inactive) | 0.873 (inactive) | 0.953 (inactive) | 1.05 (inactive) | 0.997 (inactive) | 0.997 (inactive) | 1 (inactive) | 0.942 (inactive)
11 | O=C(c1ccccc1)c1ccc2n1CCC2C(=O)O (stereo not given) [Ketorolac tromethamine] (20 µM) | 0.909 | 1.04 | 0.976 | 0.993 | 1.04 (inactive) | 1.08 (inactive) | 1.03 (inactive) | 1.15 (inactive) | 1.03 (inactive) | 1.07 (inactive) | 0.995 (inactive) | 0.994 (inactive)
12 | CCc1oc2ccccc2c1C(=O)c1ccc(O)cc1 [Benzarone] (20 µM) | 1 | 1.1 | 1.09 | 1.11 | 0.967 (inactive) | 0.933 (inactive) | 0.934 (inactive) | 1.06 (inactive) | 1 (inactive) | 1.01 (inactive) | 1.02 (inactive) | 0.956 (inactive)
13 | CCOC(=O)Nc1ccc2c(c1)N(C(=O)CCN1CCOCC1)c1ccccc1S2 [Moricizine hydrochloride] (20 µM) | 1.09 | 1.08 | 0.995 | 1.06 | 1 (inactive) | 0.989 (inactive) | 0.978 (inactive) | 1.03 (inactive) | 1.01 (inactive) | 1.01 (inactive) | 1 (inactive) | 1 (inactive)
14 | CC(C)(C#N)c1cc(Cn2cncn2)cc(C(C)(C)C#N)c1 [Anastrozole] (20 µM) | 0.911 | 1.16 | 1.01 | 1.02 | 1.02 (inactive) | 1.11 (inactive) | 1.09 (inactive) | 1.06 (inactive) | 0.954 (inactive) | 1.01 (inactive) | 0.994 (inactive) | 1.1 (inactive)
15 | CCOC(=O)OC(C)OC1=C(C(=O)Nc2ccccn2)N(C)S(=O)(=O)c2ccccc21 (stereo not given) [Ampiroxicam] (20 µM) | 1.02 | 0.978 | 1.03 | 1.1 | 0.908 (inactive) | 0.998 (inactive) | 0.999 (inactive) | 0.976 (inactive) | 0.998 (inactive) | 0.983 (inactive) | 1.01 (inactive) | 0.99 (inactive)
16 | O=C(CO)[C@@H](O)[C@H](O)[C@@H](CO)O[C@H]1O[C@H](CO)[C@@H](O)[C@H](O)[C@H]1O [Leucrose] (50 µM) | 0.936 | 0.999 | 1.01 | 0.99 | 1.02 (inactive) | 1.03 (inactive) | 0.993 (inactive) | 1.05 (inactive) | 1 (inactive) | 1.02 (inactive) | 0.992 (inactive) | 0.968 (inactive)
17 | CN(CCOc1ccc(CC2SC(=O)NC2=O)cc1)c1ccccn1 (stereo not given) [Rosiglitazone hydrochloride] (20 µM) | 1.05 | 1.15 | 0.983 | 1.05 | 0.998 (inactive) | 1.06 (inactive) | 1.08 (inactive) | 1.17 (inactive) | 0.993 (inactive) | 0.926 (inactive) | 1.03 (inactive) | 1.12 (inactive)
18 | CC(C(=O)O)c1cccc(C(=O)c2ccccc2)c1 (stereo not given) [Ketoprofen] (20 µM) | 0.99 | 1.04 | 0.993 | 0.957 | 1.03 (inactive) | 0.984 (inactive) | 1.06 (inactive) | 1.1 (inactive) | 1.01 (inactive) | 1.02 (inactive) | 0.995 (inactive) | 1.12 (inactive)
19 | CCCOC(=O)NCCCN(C)C (20 µM) | 1.08 | 0.981 | 0.968 | 1.17 | 1.06 (inactive) | 1.05 (inactive) | 1.09 (inactive) | 0.952 (inactive) | 0.821 (inactive) | 0.93 (inactive) | 1.05 (inactive) | 1.22 (inactive)
20 | CCCCCN(C)CCC(O)(P(=O)(O)O)P(=O)(O)O [Ibandronate sodium] (20 µM) | 1.07 | 0.989 | 0.973 | 0.926 | 1.04 (inactive) | 1.05 (inactive) | 0.934 (inactive) | 1 (inactive) | 1.01 (inactive) | 1.03 (inactive) | 0.994 (inactive) | 0.958 (inactive)
21 | CC(=O)c1ccc2c(c1)N(CCCN(C)C)c1ccccc1S2 [Acetopromazine maleate salt] (20 µM) | 0.96 | 1 | 0.976 | 0.878 | 1.03 (inactive) | 1.01 (inactive) | 1.01 (inactive) | 1 (inactive) | 1.01 (inactive) | 1.03 (inactive) | 0.983 (inactive) | 1.03 (inactive)
22 | c1ccc2[nH]c(-c3cscn3)nc2c1 [Tiabendazole] (20 µM) | 1.06 | 0.991 | 0.899 | 0.962 | 1.12 (inactive) | 1.01 (inactive) | 1.02 (inactive) | 0.997 (inactive) | 0.964 (inactive) | 1.04 (inactive) | 0.979 (inactive) | 1.04 (inactive)
23 | CN(C)C(=O)C(CCN1CCC(O)(c2ccc(Cl)cc2)CC1)(c1ccccc1)c1ccccc1 [Loperamide hydrochloride] (20 µM) | 1.1 | 1.04 | 1.05 | 0.853 | 0.935 (inactive) | 0.976 (inactive) | 0.949 (inactive) | 1 (inactive) | 0.963 (inactive) | 1.02 (inactive) | 1.02 (inactive) | 0.915 (inactive)
24 | Cn1cnc2c1c(=O)[nH]c(=O)n2C [Theobromine] (20 µM) | 1.19 | 1 | 1.04 | 1.11 | 0.986 (inactive) | 1.11 (inactive) | 1.05 (inactive) | 0.998 (inactive) | 0.991 (inactive) | 0.982 (inactive) | 1 (inactive) | 1.04 (inactive)
25 | NCCNCCNCCNCCN [Tetraethylenepentamine pentahydrochloride] (20 µM) | 1 | 1.1 | 1.02 | 0.923 | 1 (inactive) | 1.03 (inactive) | 0.952 (inactive) | 1.07 (inactive) | 0.994 (inactive) | 0.955 (inactive) | 0.994 (inactive) | 0.967 (inactive)
